Out of some 1,200 compounds screened, about 840 (70%) were called active. No rule for the calls is given here. The set was probably picked from earlier hits. The list is a sample of the results. Results with a measured potency or affinity are listed apart.
Test: NF-kB promoter reporter activators, neuronal cells, dose response, cell-based, SH-SY5Y, luciferase (AID 1241)
Conditions: series mostly up to 30 µM; fold induction over control: at the top concentration

Fold induction over control, inactive:
CC1=C/C(=N\OS(=O)(=O)c2ccccc2)C(C)=CC1=O 0.31
Cn1c(-c2ccc(Br)o2)nc2cc(Br)ccc21 9.61
Clc1ccccc1-c1nnc(-c2cccs2)o1 9.9
O=C(Nc1nccs1)c1sc2ccccc2c1Cl 11.4 [at 15 µM]
CCCCCCOc1ccc(/C(N)=N/O)cc1 11.4
CCCCCCOc1ccc(OC(=O)c2ccncc2)cc1 5.72
N#Cc1c(NCCO)nc(NCc2ccccc2)c2c1CCN(Cc1ccccc1)C2 0.9
CCC(=O)Nc1cccc(C(=O)/C=C/c2ccccc2)c1 9 [at 15 µM]
Cc1ccccc1NC(=O)/C=C/c1ccc([N+](=O)[O-])s1 5.73 [at 15 µM]
Cc1ccc(NC(=O)/C=C/c2cccs2)c([N+](=O)[O-])c1 10.2
Cc1nn(Cc2ccccc2)c(Cl)c1/C=C/C(=O)OCC(=O)N1CCCC1=O 1.01
Cc1cccc(NC(=O)c2csnn2)n1 1.22
COc1ccc(OCCOC(=O)c2[nH]c(C)c(C(C)=O)c2C)cc1 0.69
Cc1ccc(Nc2nc(N)nc(CSc3ncccn3)n2)cc1 8.11
Cc1cc(N2CCOCC2)ccc1/C=C1/SC(=O)NC1=O 3.2
Cc1ccc(/C=N/N=C/c2ccc(C)s2)s1 16.3
CCOC(=O)c1ccc(NC(=O)N2CCc3ccccc32)cc1 9.88
CCCCNC(=O)c1cc(-c2ccc(F)cc2)on1 20.1
COc1ccc2c(=O)c(-c3ccccc3)coc2c1 9.03
CN(C)c1ccc(C(=S)NCc2ccco2)cc1 4.68
Cc1nnc(SCC(=O)Nc2nsc(-c3ccc(C(C)(C)C)cc3)n2)s1 10.8
COc1ccc(C2=NN3C(C2)c2ccccc2OC32C(=O)N(C)c3ccccc32)cc1 (stereo not drawn) 8.01
CC(=O)c1cc(N2CCOCC2)ccc1[N+](=O)[O-] 1.03
O=C(O)/C=C\C(=O)Nc1ccccc1C#Cc1ccccc1 1.8
CC(C)Cc1cc(C(=O)Nc2cc(Br)ccc2O)no1 2.37
CC(C)c1cc(C(=O)Nc2cc(Br)ccc2O)no1 2.7
CCc1cc(C(=O)Nc2ccc(C)cc2Br)cs1 7.97
O=C(CCC(=O)c1cccs1)c1cccs1 10.6
Cc1ccc(C(=O)COC(=O)c2ccc(O)cc2)cc1 10.9
O=C(CC(SCc1ccco1)c1ccc(O)cc1)c1cccs1 (stereo not drawn) 11.4
Cc1ccc(C)c(OCC(=O)O/N=C(\N)c2ccccn2)c1 5.69
CC(C)c1ccc(/C=N/NC(=O)c2c(Cl)cnn2C)cc1 9.29
CC(=O)c1sc(NC(=O)c2cccc(C)c2)nc1C 10.6
O=C(Nc1cccnc1)c1cc(-c2ccc3c(c2)OCO3)on1 12 [at 15 µM]
O=c1c2c(nc3cc(-c4ccccc4)[nH]n13)CCS2 3.49
Cc1ccc(CN2CN(S(=O)(=O)c3cccs3)c3nc4ccccc4nc32)cc1 1.19
Nc1c(C(=O)C2CC2)sc2nc3c(cc12)CCC3 10.5
CCOC(=O)c1sc2nc3c(cc2c1N)COC(C)(C)C3 11
COc1ccc(NC(=O)c2cc3ccccc3o2)cc1 11.5
O=C(Nc1ccc(Cl)cn1)c1ccc([N+](=O)[O-])o1 12.4
Cc1cccc(NC(=O)c2cc3ccccc3o2)c1 11.9
COc1ccc2oc(=N)c(C(=O)Nc3ccccc3)cc2c1 12.7
O=C(Nc1cccc(Br)c1)c1cc2ccccc2o1 10.1
CCN1C/C(=C/c2ccc(N3CCOCC3)cc2)C(=O)/C(=C/c2ccc(N3CCOCC3)cc2)C1 13 [at 15 µM]
Cc1ccc(NC(=O)/C(C#N)=C(\N)C(Cl)(Cl)Cl)nc1 5.72 [at 7.5 µM]
CN1CCN(CC(=O)Nc2ccccc2[N+](=O)[O-])CC1 1.19
N/C(=N\OC(=O)COc1ccc(Cl)cc1Br)c1ccncc1 9.84
COc1ccccc1/C=N\Nc1cn[nH]c(=O)c1Cl 1.17

— PubChem BioAssay AID1241 (SRMLSC, 2008)
